Bioassay records (PubChem BioAssay)
MEKK2 WT-MEK5: raises or lowers MEK5 binding to wildtype human MEKK2 PB1 domain | Q9Y2U5 | bead flow cytometry, Alexa488-MEK5 binding to MEKK2 WT; actives lie on both sides | binding response (% of control), % at 10 µM | 1.1% of 290,000 active | AID 1531; in the data active means binding response below about 67% or above about 130%
Rce1 inhib: yeast Ras-converting enzyme inhibition; Q03530; yeast membranes, quenched prenylated peptide cleavage fluorescence; calls only; 0.27% of 290,000 active;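 active means fall in fluorescence gain of 50% or more versus controls, with final raw signal at or below 3038400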;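 further: plate controls were neutral control wells for no effect and wells lacking membranes for full effect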
MEKK3 PB1 HTS: raises or lowers MEK5 binding to the human MEKK3 PB1 domain | AID 1529 | 1.4% of 290,000 active | binding response (% of control), % at 10 µM | bead-based flow cytometry, Alexa488-MEK5 binding to MEKK3; actives lie on both sides; 0 = blocked by unlabeled MEK5, 100 = vehicle;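 active means binding response more than 3 SD above or below the average of its plate-row segment, actives on both sides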;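 further: Alexa488 bead fluorescence after subtracting the streptavidin-only scavenger bead signal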
Target sequence (Q99759 whole entry, looked up, the tested form may be a part): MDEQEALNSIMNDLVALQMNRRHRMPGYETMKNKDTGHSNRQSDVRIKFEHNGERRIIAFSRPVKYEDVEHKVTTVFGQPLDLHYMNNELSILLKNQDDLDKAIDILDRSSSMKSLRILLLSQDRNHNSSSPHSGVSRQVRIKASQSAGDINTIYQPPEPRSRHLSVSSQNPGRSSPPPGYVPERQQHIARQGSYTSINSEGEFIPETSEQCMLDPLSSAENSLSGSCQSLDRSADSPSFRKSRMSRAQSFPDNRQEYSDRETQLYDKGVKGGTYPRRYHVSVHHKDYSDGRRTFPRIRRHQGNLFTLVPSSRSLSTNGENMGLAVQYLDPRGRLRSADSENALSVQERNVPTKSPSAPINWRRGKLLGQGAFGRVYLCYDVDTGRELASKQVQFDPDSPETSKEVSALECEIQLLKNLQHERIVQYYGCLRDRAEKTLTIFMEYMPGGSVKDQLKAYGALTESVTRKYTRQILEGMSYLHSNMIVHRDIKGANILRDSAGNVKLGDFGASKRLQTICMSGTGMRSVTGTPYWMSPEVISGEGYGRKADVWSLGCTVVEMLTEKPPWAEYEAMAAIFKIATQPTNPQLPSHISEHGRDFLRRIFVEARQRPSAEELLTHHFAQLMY
MEKK2mut PB1 HTS: signal of MEK5 binding to mutant human MEKK2 PB1 domain; bead flow cytometry, Alexa488-MEK5 binding to MEKK2 mutant; percent response, % at 10 µM; 0.35% of 290,000 active; in the data active means percent response above about 24%, passing the limit was not always enough
UBC13 inh: blocks human UBC13 polyubiquitin chain formation; P61088; TR-FRET; inhibition, % at 20 µM; 0.47% of 330,000 active; in the data active means inhibition above about 45%, passing the limit was not always enough
MEKK2wt confirm: raises or lowers MEK5 binding to wildtype human MEKK2, retest; bead flow cytometry, Alexa488-MEK5 binding to MEKK2 WT; actives lie on both sides; binding response (% of control), % at 10 µM; AID 1892; shares compounds with MEKK3 PB1 HTS; 2.4% of 5,900 active; in the data active means binding response below about 16% or above about 210%; inactive means in between
MEKK2mut-MEK5: signal of MEK5 binding to mutant human MEKK2, retest; bead flow cytometry, Alexa488-MEK5 binding to MEKK2 mutant; percent response, % at 10 µM; shares compounds with MEKK3 PB1 HTS; AID 1893; 2% of 5,900 active; in the data active means percent response mostly above about 71%, no sharp cut-off; inactive means mostly below about 38%;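 further: higher means compound restores mutant binding toward wildtype level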
MEKK3-MEK5 inh: MEKK3-MEK5 PB1 inhibition, single concentration confirmation | 1.8% of 5,900 active | bead flow cytometry, Alexa488-MEK5 binding to MEKK3; stronger effect = lower value | AID 1894 | binding response (% of control), % at 10 µM | shares compounds with MEKK3 PB1 HTS;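 active means binding response below 72% of control, or above a set upper limit, though filed actives all read lower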;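 further: 100% = DMSO only wells and 0% = binding blocked by excess unlabeled MEK5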
The depositor's hits bear a star; i = inactive; x = no result given; + = active, no number; [ ] = remark or other dose. Shown are actives, neighbours in structure and some others; about 2.5% of the full set was active somewhere.

SMILES	MEKK2 WT-MEK5	Rce1 inhib	MEKK3 PB1 HTS	MEKK2mut PB1 HTS	UBC13 inh	MEKK2wt confirm	MEKK2mut-MEK5	MEKK3-MEK5 inh
CC(=O)Nc1ccc2nc(-c3ccc(Br)o3)[nH]c2c1	63*[inhibitor]	i	66*[inhibitor]	-3	4	104	9	104
CCOC(=O)CNC(=O)c1sc(NC(=O)/C=C/c2ccccc2)nc1C	105	i	102	0	30	x	x	x
COc1ccc(/C=N/N=C2/NC(=O)C(CC(=O)O)S2)cc1OCc1ccccc1Cl (stereo unspecified)	109	i	146*	0	-9	106	13	109
CN1C(C(=O)NCc2cccc(C(F)(F)F)c2)CC2Cn3c(nc4ccccc43)C21 (stereo unspecified)	96	i	51*[inhibitor]	-5	-7	100	-4	98
c1ccc(OCCOc2cccc3cccnc23)cc1	109	i	152*	1	-14	94	0	94
CCc1sc(-c2c(C#N)c(N)nc3c2CCCCCC3)cc1[N+](=O)[O-]	1.0*[inhibitor]	i	1.0*[inhibitor]	-39	6	99	-3	105
CCOC(=O)c1cnn(CCOC(=O)C(C)(C)C)c1NC(=O)C(C)(C)C	0.0*[inhibitor]	i	2.0*[inhibitor]	-25	4	98	-6	101
CCCC1(C)NC(=O)c2ccccc2O1 (stereo unspecified)	95	i	98	-6	4	x	x	x
CCOC(=O)CC(NS(=O)(=O)c1ccc(OC)c(OC)c1)c1cccc([N+](=O)[O-])c1 (stereo unspecified)	100	i	98	-2	1	x	x	x
CC(C)NS(=O)(=O)c1ccc(NC(=O)C(C)Oc2ccc(C(=O)c3ccccc3)cc2)cc1 (stereo unspecified)	100	i	147*	-1	11	97	-9	102
COc1ccc(C(=O)Nc2ccc3nc(N4CCN(C)CC4)cc(C)c3c2)c(OC)c1	156*	i	106	24*	12	142	34	108
CCOC(=O)N1CCN(S(=O)(=O)c2ccc(C(=O)N(CCN(C)C)c3nc4ccc(CC)cc4s3)cc2)CC1	136*	i	106	16	13	138	15	102
CC(C)Cn1c(O)c(/C=C2\C=NN=C2c2ccccc2)sc1=S	100	i	133*	0	6	102	4	103
NCCSc1c(-c2ccc(Cl)cc2)[nH]c2ccccc12	171*	i	106	51*	3	171	29	106
Cc1ccc(CNc2ccc3nnc(-c4ccccc4)n3n2)cc1	102	i	108	-3	4	x	x	x
CC(C)C/C=C1\CCc2c([nH]c3ccccc23)C1=O	96	i	102	-3	-2	x	x	x
COc1ccc([N+](=O)[O-])cc1NC(=O)CSc1nncn1-c1ccccc1	105	i	107	55*	-1	102	0	104
O=C1c2ccccc2NC2(CCCCC2)N1N=C1CCCCC1	90	i	75*[inhibitor]	-1	10	102	2	104
CCC(C)N1C(=O)CN(C2CCCCCC2)C(=O)C1c1ccccc1F (stereo unspecified)	94	i	101	-3	-7	x	x	x
O=C(N/N=C/c1cccnc1)C(O)c1ccccc1 (stereo unspecified)	110	x	146*	1	-7	106	4	107
CCOc1ccc(Nc2nc(Cc3nnc(SCC(N)=O)o3)cs2)cc1	83	i	78	-10	-6	x	x	x
COC/C=C/C1=CC2=CC(=O)C(C)(OC(=O)c3cnc4ccccc4n3)C(=O)C2=CN1CC(C)C (stereo unspecified)	85	i	80*[inhibitor]	-2	-66	101	3	101
CN(C(=S)Nc1ccc(SC(F)F)cc1)c1ccc(O)cc1	107	i	133*	0	10	113	6	102
CCCc1c(C)nc2ccccc2c1SCCC#N	93	x	60*[inhibitor]	0	8	95	0	98
CC1(C)CCc2c([nH]c3ccccc3c2=O)O1	96	i	110	1	5	x	x	x
SMILES	MEKK2 WT-MEK5	Rce1 inhib	MEKK3 PB1 HTS	MEKK2mut PB1 HTS	UBC13 inh	MEKK2wt confirm	MEKK2mut-MEK5	MEKK3-MEK5 inh
O=C1CSC(c2cccc([N+](=O)[O-])c2)N1Cc1ccccc1 (stereo unspecified)	102	i	101	2	-3	x	x	x
C#CCOCCOCCOCCNc1nc(N2CCN(C(=O)[C@H](CCCN=C(N)N)n3cc(C(N)[C@@H](C)CC)nn3)CC2)nc(N2CCN(C(=O)[C@H](CCC(=O)O)n3cc([C@@H](N)CC(N)=O)nn3)CC2)n1 (stereo partly specified)	x	x	x	x	-3	x	x	x
C(=C\c1nccc2c1[nH]c1ccccc12)/c1ccccc1	121	i	99	15	11	x	x	x
Oc1ccc(/C=N/Nc2nccnc2Cl)cc1	121	i	126*	7	0	99	2	104
COc1ccc(S(=O)(=O)N2CCCCC2)cc1NC(=O)c1[nH]c(C)c(C(C)=O)c1C	x	x	x	x	16	x	x	x
CCOC(=O)c1c(NC(=O)CN2CCOCC2)sc2c1CC(C)(C)OC2	4.0*[inhibitor]	i	3.0*[inhibitor]	-20	4	106	3	101
COc1cccc(NC(=O)CCCOc2cc(=O)n(C)c3ccccc23)c1	101	i	99	3	-1	x	x	x
COC(=O)C1CSC(c2ccc(Cl)cc2)N1C(=O)c1ccccc1 (stereo unspecified)	99	i	101	2	3	x	x	x
Cc1cccc(NC(=O)CSc2ccc(-c3ccco3)nn2)c1	102	i	129*	0	-2	108	6	107
CCCOc1cccc(C(=O)NC(=S)Nc2ccc(N3CCN(C)CC3)cc2)c1	152*	i	103	46	29	147	12	106
COc1ccc2nc(N(CCN(C)C)C(=O)c3ccc4ccccc4c3)sc2c1	132	i	101	8	3	x	x	x
COc1cc(OC)c2ccc(=O)oc2c1C(CCN1CCCC1)c1ccc(N(C)C)cc1 (stereo unspecified)	102	i	104	4	12	x	x	x
COc1cccc(OCc2cc(C(=O)N3CCN(c4ccccc4OC)CC3)no2)c1	99	i	98	2	5	x	x	x
O=C(CSc1nc2ccsc2c(=O)n1NC(=O)c1ccccc1)NCc1ccco1	107	i	104	6	2	x	x	x
O=C(Nn1c(O)c(C=C2N=c3ccccc3=N2)sc1=S)c1cccc(Cl)c1	49*[inhibitor]	i	79	-4	-48	63	-21	95
Cc1ccc(CNC(=O)CCC(=O)Nc2nnc(C(C)C)s2)cc1	102	i	103	2	5	x	x	x
O=C(Cn1nc(-c2ccccc2Cl)ccc1=O)Nc1ccc(Br)cc1	x	i	140*	+	-13	103	0	104
